The source made the active and inactive calls. The rule behind the calls is not given here.

Estrogen receptor (Homo sapiens), sequence (P03372 whole entry, looked up): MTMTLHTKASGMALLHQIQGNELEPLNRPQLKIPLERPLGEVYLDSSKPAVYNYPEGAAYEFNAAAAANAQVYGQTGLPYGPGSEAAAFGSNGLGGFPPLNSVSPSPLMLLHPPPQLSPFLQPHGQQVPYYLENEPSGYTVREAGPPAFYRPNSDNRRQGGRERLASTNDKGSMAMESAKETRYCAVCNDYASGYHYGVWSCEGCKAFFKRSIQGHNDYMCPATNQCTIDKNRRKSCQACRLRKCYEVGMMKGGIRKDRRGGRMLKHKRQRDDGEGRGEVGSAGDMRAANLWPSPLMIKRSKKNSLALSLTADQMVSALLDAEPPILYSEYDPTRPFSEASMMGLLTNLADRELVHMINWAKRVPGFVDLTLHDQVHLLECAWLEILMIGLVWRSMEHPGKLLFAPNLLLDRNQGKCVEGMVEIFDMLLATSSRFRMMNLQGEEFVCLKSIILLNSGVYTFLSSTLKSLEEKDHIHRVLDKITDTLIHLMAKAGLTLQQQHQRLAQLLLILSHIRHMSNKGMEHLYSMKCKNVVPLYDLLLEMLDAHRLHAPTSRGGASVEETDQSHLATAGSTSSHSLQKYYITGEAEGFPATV

One assay has as its target Estrogen receptor (Homo sapiens) (UniProt P03372). As to the kind of experiment: ERalpha ligand binders by competition, primary screen, cell-based, Cos7 ERalpha-GFP, flow cytometry (AID 1211).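 Note: 0% = DMSO vehicle wells and 100% = no E2-Alexa633 signal left.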 Conditions: fluorescent ligand competition, at 10 µM, stronger effect = higher value.
On to `Cn1c(-c2ccc(N)cc2)nc2ccccc21`, for which the inhibition of ligand binding was 23% (inactive).

Regarding `O=C(Cc1cccs1)Nc1ccc(-c2nnn(CC(=O)N3CCOCC3)n2)cc1`, the inhibition of ligand binding is 15% (inactive).

For the compound `COC(=O)c1[nH]c2ccc(C)cc2c1NC(=O)CN1CCCc2ccccc21`, the inhibition of ligand binding is 49% (inactive).

For the compound `COc1cccc2c1NC(C(=O)O)C1CC=CC21` (stereo not drawn), the inhibition of ligand binding was 38% (inactive).

Consider `CCOC(=O)Cc1csc(NC(=O)Cc2cccs2)n1`, for which the inhibition of ligand binding is 28% (inactive).

On to `COc1cc(-c2nc3ccc4ccccc4c3c3c2CCC3)cc(OC)c1O`, for which the inhibition of ligand binding was 0% (inactive).

For `N#CC(C(=O)Nc1ccc(Cl)cc1)=C1Nc2ccccc2N1`, the inhibition of ligand binding is 48% (inactive).

As for `O=C(CSc1nc2c(cnn2-c2ccccc2)c(=O)[nH]1)c1ccc(Cl)cc1`, the inhibition of ligand binding was 18% (inactive).

On to `NC(=S)n1[nH]c(-c2ccc([N+](=O)[O-])cc2)c(N=Nc2ccc(O)cc2)c1=O`, for which the inhibition of ligand binding was 10% (inactive).

`CN(C)S(=O)(=O)N(CC(=O)N(Cc1ccccc1)Cc1ccccc1)c1ccccc1`: the inhibition of ligand binding is 23% (inactive).

As for `CCOc1ccccc1N1CSC2=C(C#N)C(c3c(OC)ccc4ccccc34)CC(=O)N2C1` (stereo not drawn), the inhibition of ligand binding was 19% (inactive).

Consider `Nc1ccc2nc(CN3CCOCC3)[nH]c2c1`, for which the inhibition of ligand binding is 42% (inactive).

On to `CCCSc1nc(C)c(-c2csc(C(C#N)=C3CCCC3)n2)cc1C#N`, for which the inhibition of ligand binding was 37% (inactive).

With `COc1cc(NC(=O)COc2ccc(-n3cnnn3)cc2)c(OC)cc1Cl`, the inhibition of ligand binding is 58% (inactive).

As to `C/C(N)=C(/C#N)C(=O)CSc1nnc(Nc2cccc(C)c2C)s1`, the inhibition of ligand binding was 32% (inactive).

With `Cc1nc2sccn2c1-c1nc(-c2cc3ccccc3o2)cs1`, the inhibition of ligand binding is 4% (inactive).

As to `Cc1cc(-c2nn3c(-c4ccccc4)nnc3s2)c2ccccc2n1`, the inhibition of ligand binding was 23% (inactive).

Regarding `Cc1[nH]c2ccc(-c3nnc(SCC(=O)c4ccccc4F)o3)cc2c1C`, the inhibition of ligand binding was 43% (inactive).

Consider `O=C(CNc1ccccc1)N/N=C/c1cn(-c2ccccc2)nc1-c1ccccc1`, for which the inhibition of ligand binding is 28% (inactive).

For `O=C(Nc1ccc(N2CCCC2)cc1)C(c1ccccc1)c1ccccc1`, the inhibition of ligand binding is 63% (inactive).

On to `Cc1ccc2c(c1)c(=O)c1c3n2CCN(C(=O)CCl)C3CC1` (stereo not drawn), for which the inhibition of ligand binding was 21% (inactive).

On to `COc1cccc(C(=O)NC2CCN(C(=O)N3c4ccccc4Sc4ccccc43)CC2)c1`, for which the inhibition of ligand binding was 60% (inactive).

For `CNc1nnc(-c2cc3cc(Cl)ccc3oc2=O)s1`, the inhibition of ligand binding was 29% (inactive).

Consider `COc1cc2cc(C(c3nnnn3C3CCCC3)N3CCc4ccccc43)c(=O)[nH]c2cc1OC` (stereo not drawn), for which the inhibition of ligand binding was 36% (inactive).

Regarding `CN1C(=O)CSc2ccc(NC(=O)N3CCC(N4CCCCC4)CC3)cc21`, the inhibition of ligand binding was 57% (inactive).

Take `COc1ccccc1C(=O)Nc1nc(-c2cccs2)c(NC(C)=O)s1`: the inhibition of ligand binding was 29% (inactive).

As to `O=C(Nc1ccc2oc(-c3ccccc3F)nc2c1)c1cncc(Br)c1`, the inhibition of ligand binding is 41% (inactive).

For the compound `COc1ccccc1NC(=O)c1ccccc1NC(=O)c1cc(Cl)ccc1NC(=O)c1ccco1`, the inhibition of ligand binding was 32% (inactive).

Consider `CC1(C)CC(=O)c2c(oc3cc(O)c(O)cc23)C1`, for which the inhibition of ligand binding was 20% (inactive).

Take `CCOC(=O)C1=C(O)/C(=C\c2ccc(CNC(=O)C(=O)Nc3ccccc3)o2)N=C1C`: the inhibition of ligand binding is 24% (inactive).

Turning to `Oc1cccc(-c2nc3ccc4ccccc4c3c3c2CCC3)c1`, the inhibition of ligand binding was 33% (inactive).

As to `CCOC(=O)c1ccc(NC(=O)CSc2nc(C)cc(=O)[nH]2)cc1`, the inhibition of ligand binding is 49% (inactive).

As to `COCCOC(=O)c1[nH]c2c(c1C)C(=O)CC(c1ccco1)C2` (stereo not drawn), the inhibition of ligand binding was 2% (inactive).

With `Cc1ccc(Nc2nnc(SCC(=O)NCc3ccco3)s2)cc1`, the inhibition of ligand binding was 10% (inactive).

With `Cc1ccc(Cc2cncc(O)c2)cc1S(=O)(=O)O`, the inhibition of ligand binding is 36% (inactive).

Turning to `Cn1ccnc1SCC(=O)Nc1ccc2nc(SCC(=O)NC3CC3)sc2c1`, the inhibition of ligand binding was 30% (active).

In the case of `Cc1ccc(N=Cc2c(O)n(-c3ccc4c(c3)OCO4)c(=O)c3ccccc23)cc1`, the inhibition of ligand binding is 49% (inactive).

On to `O=C(c1cccs1)N1N=C(c2ccc(O)cc2)CC1c1ccccc1` (stereo not drawn), for which the inhibition of ligand binding was 58% (inactive).

With `Cc1nc2ccc(C(=O)O)cc2[nH]1`, the inhibition of ligand binding is 55% (inactive).

Staying with this assay, now noted: fluorescent ligand competition, binding inhibition, at 0.1 µM, stronger effect = higher value.
With `Cn1c(-c2ccc(N)cc2)nc2ccccc21`, the inhibition of ligand binding was determined as 15%.

Regarding `O=C(Cc1cccs1)Nc1ccc(-c2nnn(CC(=O)N3CCOCC3)n2)cc1`, the inhibition of ligand binding was 55%.

Consider `COC(=O)c1[nH]c2ccc(C)cc2c1NC(=O)CN1CCCc2ccccc21`, for which the inhibition of ligand binding is 9%.

`COc1cccc2c1NC(C(=O)O)C1CC=CC21` (stereo not drawn) registered an inhibition of ligand binding of 9%.

In turn, `CCOC(=O)Cc1csc(NC(=O)Cc2cccs2)n1` registered an inhibition of ligand binding of 12%.

`COc1cc(-c2nc3ccc4ccccc4c3c3c2CCC3)cc(OC)c1O` yielded an inhibition of ligand binding of 30%.

`N#CC(C(=O)Nc1ccc(Cl)cc1)=C1Nc2ccccc2N1` gave an inhibition of ligand binding of 21%.

`O=C(CSc1nc2c(cnn2-c2ccccc2)c(=O)[nH]1)c1ccc(Cl)cc1` displayed an inhibition of ligand binding of 1%.

`NC(=S)n1[nH]c(-c2ccc([N+](=O)[O-])cc2)c(N=Nc2ccc(O)cc2)c1=O` gave an inhibition of ligand binding of 18%.

Consider `CN(C)S(=O)(=O)N(CC(=O)N(Cc1ccccc1)Cc1ccccc1)c1ccccc1`, for which the inhibition of ligand binding was found to be 24%.

In turn, `CCOc1ccccc1N1CSC2=C(C#N)C(c3c(OC)ccc4ccccc34)CC(=O)N2C1` (stereo not drawn) yielded an inhibition of ligand binding of 17%.

The compound `Nc1ccc2nc(CN3CCOCC3)[nH]c2c1` registered an inhibition of ligand binding of 41%.

`CCCSc1nc(C)c(-c2csc(C(C#N)=C3CCCC3)n2)cc1C#N` came in with an inhibition of ligand binding of 44%.

`COc1cc(NC(=O)COc2ccc(-n3cnnn3)cc2)c(OC)cc1Cl` came in with an inhibition of ligand binding of 41%.

On to `C/C(N)=C(/C#N)C(=O)CSc1nnc(Nc2cccc(C)c2C)s1`, for which the inhibition of ligand binding worked out at 16%.

With `Cc1nc2sccn2c1-c1nc(-c2cc3ccccc3o2)cs1`, the inhibition of ligand binding stood at 22%.

For `Cc1cc(-c2nn3c(-c4ccccc4)nnc3s2)c2ccccc2n1`, the inhibition of ligand binding stood at 24%.

In the case of `Cc1[nH]c2ccc(-c3nnc(SCC(=O)c4ccccc4F)o3)cc2c1C`, the inhibition of ligand binding worked out at 4%.

Turning to `O=C(CNc1ccccc1)N/N=C/c1cn(-c2ccccc2)nc1-c1ccccc1`, the inhibition of ligand binding was 52%.

Turning to `O=C(Nc1ccc(N2CCCC2)cc1)C(c1ccccc1)c1ccccc1`, the inhibition of ligand binding was 7%.

For `Cc1ccc2c(c1)c(=O)c1c3n2CCN(C(=O)CCl)C3CC1` (stereo not drawn), the inhibition of ligand binding was 26%.

Take `COc1cccc(C(=O)NC2CCN(C(=O)N3c4ccccc4Sc4ccccc43)CC2)c1`: the inhibition of ligand binding amounted to 13%.

`CNc1nnc(-c2cc3cc(Cl)ccc3oc2=O)s1` yielded an inhibition of ligand binding of 58%.

The compound `COc1cc2cc(C(c3nnnn3C3CCCC3)N3CCc4ccccc43)c(=O)[nH]c2cc1OC` (stereo not drawn) displayed an inhibition of ligand binding of 56%.

As for `CN1C(=O)CSc2ccc(NC(=O)N3CCC(N4CCCCC4)CC3)cc21`, the inhibition of ligand binding is 1%.

The compound `COc1ccccc1C(=O)Nc1nc(-c2cccs2)c(NC(C)=O)s1` gave an inhibition of ligand binding of 25%.

Consider `O=C(Nc1ccc2oc(-c3ccccc3F)nc2c1)c1cncc(Br)c1`, for which the inhibition of ligand binding came to 38%.

With `COc1ccccc1NC(=O)c1ccccc1NC(=O)c1cc(Cl)ccc1NC(=O)c1ccco1`, the inhibition of ligand binding stood at 3%.

Compound `CC1(C)CC(=O)c2c(oc3cc(O)c(O)cc23)C1` returned an inhibition of ligand binding of 54%.

The compound `CCOC(=O)C1=C(O)/C(=C\c2ccc(CNC(=O)C(=O)Nc3ccccc3)o2)N=C1C` came in with an inhibition of ligand binding of 19%.

As for `Oc1cccc(-c2nc3ccc4ccccc4c3c3c2CCC3)c1`, the inhibition of ligand binding amounted to 21%.

Turning to `CCOC(=O)c1ccc(NC(=O)CSc2nc(C)cc(=O)[nH]2)cc1`, the inhibition of ligand binding came to 21%.

`COCCOC(=O)c1[nH]c2c(c1C)C(=O)CC(c1ccco1)C2` (stereo not drawn) gave an inhibition of ligand binding of 8%.

The compound `Cc1ccc(Nc2nnc(SCC(=O)NCc3ccco3)s2)cc1` had an inhibition of ligand binding of 12%.

As for `Cc1ccc(Cc2cncc(O)c2)cc1S(=O)(=O)O`, the inhibition of ligand binding is 20%.

`Cn1ccnc1SCC(=O)Nc1ccc2nc(SCC(=O)NC3CC3)sc2c1` had an inhibition of ligand binding of 78%.

Consider `Cc1ccc(N=Cc2c(O)n(-c3ccc4c(c3)OCO4)c(=O)c3ccccc23)cc1`, for which the inhibition of ligand binding stood at 19%.

For the compound `O=C(c1cccs1)N1N=C(c2ccc(O)cc2)CC1c1ccccc1` (stereo not drawn), the inhibition of ligand binding was found to be 17%.

Compound `Cc1nc2ccc(C(=O)O)cc2[nH]1` showed an inhibition of ligand binding of 52%.

These data come from PubChem BioAssay AID1211 (NMMLSC, 2008).
